According to PubChem BioAssay (NCI):
Compounds without any hit were thinned out: in the full panel of roughly 83,000, 20% have a hit.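 48-hour exposure, single concentration, 96-well plates; percent growth endpoint where 0 means no net growth. Active: below 10.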 A number with no mark means an inactive call. Calls of active or inactive are those of the source.

Tests used:
Test in all cases: NCI-60 one-dose screen, 48 h (100 = growth as untreated, 0 = no growth, -100 = all killed)
[1] = test system: T-47D breast; details: 10 µM unless noted
[2] = test system: BT-549 breast; details: 10 µM unless noted
[3] = test system: MDA-MB-435 melanoma; details: 10 µM unless noted
[4] = test system: SW-620 colon; details: 10 µM unless noted
[5] = test system: MCF7 breast; details: 10 µM unless noted
[6] = test system: HCT-116 colon; details: 10 µM unless noted
[7] = test system: HCC-2998 colon; details: 10 µM
[8] = test system: KM12 colon; details: 10 µM unless noted

Row | SMILES | growth [1] | growth [2] | growth [3] | growth [4] | growth [5] | growth [6] | growth [7] | growth [8]
1 | Nc1cc2c(cc1Br)-c1c(C(=O)O)cccc1C2O (stereo not given) | 105% | 114% | 105% | 110% | 95.4% | 96.4% | 112% | 99.3%
2 | Cn1cc(-c2cnn3c(N)c(Br)c([C@@H]4CCCNC4)nc23)cn1 | 59.8% | 52.1% | 39.1% | 63.8% | 31.5% | 35.8% | 53.7% | 18.4%
3 | Nc1c(C(=O)c2ccccc2)sc2nc(-c3cccs3)cc(-c3cccs3)c12 | 36% | 50.9% | -14.4% (active) | 28.8% | 45.9% | 16.8% | 72.1% | 29.1%
4 | C=CC(=O)N1CCC[C@@H](n2nc(-c3ccc(Oc4ccccc4)cc3)c3c(N)ncnc32)C1 | 0.0664% (active) | 34.6% | 59.6% | 95.2% | 52.6% | 59.8% | 103% | 53.6%
5 | COC(=O)N[C@@H](C)CNc1nccc(-c2cn(C(C)C)nc2-c2cc(Cl)cc(NS(C)(=O)=O)c2F)n1 | 79.3% | 72.9% | 25.5% | 52.7% | 95.2% | 19.5% | 69.6% | 69.7%
6 | CCOC(=O)C1=C(C)N=C2Sc3cccc(OC)c3N2[C@H]1c1ccccn1 | 96.5% | 101% | 110% | 102% | 97% | 94.9% | 93.2% | 96.6%
7 | Cc1nn(-c2nc3ccccc3[nH]2)c2c1C(c1ccc(OCc3ccc(F)cc3)cc1)CC(=O)N2 (stereo not given) | 71.3% | 58.4% | 44.7% | 80.2% | 81.4% | 73.4% | 99.3% | 41.5%
8 | C=CC(=O)N1CCC[C@H](n2c(=O)n(-c3ccc(Oc4ccccc4)cc3)c3c(N)ncnc32)C1 | 37.7% | 91.9% | 101% | 97.4% | 86.5% | 74% | 100% | 92.1%
9 | COC(=O)[C@]12CC[C@@H](C)[C@H](C)[C@@H]1C1=CC[C@@H]3[C@@]4(C)C(C=O)=C[C@@](C)(COS(C)(=O)=O)C4=CC[C@@]3(C)[C@]1(C)CC2 | -10.6% (active) | -43.5% (active) | -73.8% (active) | -85.2% (active) | -16.8% (active) | -81.2% (active) | -83.5% (active) | -73% (active)
10 | CC(C)(C)c1cnc(CSc2cnc(NC(=O)C3CCNCC3)s2)o1 | -7.81% (active) | 0.761% (active) | -58.7% (active) | 5.06% (active) | 3.72% (active) | 2.22% (active) | 0.238% (active) | 3.58% (active)
11 | CCc1cnn2c(NCc3ccc[n+]([O-])c3)cc(N3CCCC[C@H]3CCO)nc12 | -16.9% (active) | -15.7% (active) | -35.4% (active) | -4.01% (active) | 1.85% (active) | 1.22% (active) | -37.3% (active) | 1.55% (active)
12 | Cc1cccc(C)c1N1C(c2ccccc2)=NNC12C=CC(=O)c1c(O)cccc12 (stereo not given) | 96.2% | 44.7% | -90.1% (active) | 103% | 78.7% | 45.3% | 98.5% | 75.9%
13 | CO[C@H]1C[C@@H]2CC[C@@H](C)[C@@](O)(O2)C(=O)C(=O)N2CCCC[C@H]2C(=O)O[C@H]([C@H](C)C[C@@H]2CC[C@@H](OP(C)(C)=O)[C@H](OC)C2)CC(=O)[C@H](C)/C=C(\C)[C@@H](O)[C@@H](OC)C(=O)[C@H](C)C[C@H](C)\C=C/C=C/C=C/1C | 11.5% | 39.7% | 56.7% | 60.1% | 30.5% | 65.1% | 56.4% | 59.6%
14 | C#Cc1cccc(Nc2ncnc3cc(OCCOC)c(OCCOC)cc23)c1 | 30.9% | 68.6% | 74.7% | 74.6% | 88.3% | 54.1% | 94.8% | 77.8%
15 | CCCCCC(=O)OCc1ccc(Cl)c(Cl)c1 | 105% | 109% | 109% | 109% | 93.9% | 101% | 94.8% | 103%
16 | Cc1ccccc1N1C(c2ccccc2)=NNC12C=CC(=O)C=C2Cl (stereo not given) | 117% | 106% | 112% | 119% | 98% | 103% | 102% | 110%
17 | NS(=O)(=O)c1ccc(CCN2C(=O)/C(=C\c3ccc(Cl)cc3)C=C2c2ccc3ccccc3c2)cc1 | 71.8% | 95.1% | 97% | 106% | 90.6% | 89.5% | 94.8% | 93%
18 | C[C@@H](C[C@H](CCO)c1cc(C(F)(F)F)cc(C(F)(F)F)c1)c1ccc2ccccc2c1 | 55.2% | 102% | 38.8% | 88.7% | 78.9% | 67.6% | 86.1% | 71.3%
19 | CC(C)[C@@H]1CC[C@]2(CO2)[C@@H]2C(=O)OCC(C(=O)O)=C[C@H]21 | 12.3% | -5.36% (active) | -6.19% (active) | 5.52% (active) | 45.3% | 3.63% (active) | 4.07% (active) | 2.53% (active)
20 | Clc1ccc(C(Cn2ccnc2)OCc2ccsc2Cl)c(Cl)c1 (stereo not given) | 43.5% | 40% | -0.595% (active) | 45.1% | 43.7% | 26.3% | 53.8% | 24.6%
21 | O=C(Cc1ccc(-c2ccc(OCCN3CCOCC3)cc2)cn1)NCc1ccccc1 | 34.2% | 3.61% (active) | -21.8% (active) | 21.3% | 10.7% | 6.1% (active) | 8.15% (active) | 6.91% (active)
22 | CC(=O)OCCC/C(=C\c1ccc2ccccc2c1)[N+](=O)[O-] | -50.9% (active) | -25.6% (active) | -41.6% (active) | -71.6% (active) | -85.2% (active) | -100% (active) | -92.7% (active) | -86.7% (active)
23 | NN1C(=O)CSC1=S | 104% | 93.5% | 100% | 111% | 94.8% | 96.8% | 110% | 106%
24 | C[N+](C)(CCOC(c1ccccc1)c1ccccc1)CC(=O)OCc1ccccc1 | 120% | 94.8% | 97.9% | 108% | 97% | 105% | 106% | 99.9%
25 | CC(C)(C)CC(C)(C)Nc1c(-c2c(O)c3ccccc3oc2=O)nc2c(Cl)cc(C(F)(F)F)cn12 | 95.3% | 78.7% | 103% | 102% | 107% | 70.4% | 107% | 103%
26 | Cc1cc(C(=O)Nc2cc(Oc3ccc4nc(NC(=O)C5CC5)cn4n3)ccc2C)n(C)n1 | 53.4% | 30.1% | 34.3% | 15.2% | 33.7% | 6.14% (active) | 2.16% (active) | 12.2%
27 | COC(=O)c1ccc2c(C(=Nc3ccc(N(C)C(=O)CN4CCN(C)CC4)cc3)c3ccccc3)c(O)[nH]c2c1 | 47.4% | 55.8% | 72.6% | 67.4% | 33.5% | 20.2% | 84.3% | 8.95% (active)
28 | CC(C)n1c(NCCc2ccc(O)c(O)c2)nc2c1c(=O)n(C)c(=O)n2C | 93.7% | 84.5% | 98.5% | 102% | 95.4% | 97% | 86.9% | 91%
29 | CC(N)C(Cc1ccccc1)c1ccc(Cl)cc1 (stereo not given) | 75.5% | 88.4% | 94.1% | 88.9% | 90.3% | 78.8% | 84.5% | 98.9%
30 | CO[C@@H](C(=O)N1Cc2[nH]nc(NC(=O)c3ccc(N4CCN(C)CC4)cc3)c2C1)c1ccccc1 | -16.3% (active) | -10.8% (active) | 19.5% | 21.5% | 17.7% | -35.7% (active) | 26.4% | -28.7% (active)
